The list is not random: actives were taken first. Their share in the collection is about 7.4%.
p53 reactivator: re-activators of mutant p53; H1299 p53-A138V BP100-luciferase reporter, luminescence, 24 h; Potency, µM (highest dose often 92.2 µM), for the others: at the top dose activity change, positive = activation, hits mostly activators; hit rate 0.063% among 320,000; AID 504706; also: % of control where 0% means no effect; nearly all actives have a fitted effect of over 45% in size
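p53-null H1299 cells stably carrying temperature-sensitive p53-A138V and a BP100-luciferase reporter were pinned with compounds (4-point, 1:5 series) and held 24 hrs at 37 deg C. Luminescence was read 10 min after detection reagent.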
SMN2 splice up: enhancers of SMN2 splice variant expression | HEK293 SMN2-luciferase splicing reporter, luminescence, 30-36 h | Potency, µM (top dose mostly 46.1 µM), for the others: at the top dose activity change, positive = activation, most hits filed as activators | hit rate 2.8% among 210,000 | AID 1458; also: % of control where 0% means no effect; nearly all actives have a fitted effect of over 55% in size
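HEK293 cells carry an SMN2 minigene-luciferase reporter in which exon 7 inclusion puts luciferase in frame. Cells were seeded at 2000 cells/well, attached for 10-12 hours, then exposed to compounds for 30-36 hours at 37C before ONE-Glo luminescence.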
FLuc modulator: inhibits or activates purified firefly luciferase, miR-21 counter-screen | hit rate 6.9% among 360,000 | purified FLuc, Km substrates, luminescence inhibition | Potency, µM (top dose mostly 57.5 µM), for the others: top-dose activity change, negative = inhibition, most hits filed as inhibitors | P08659 | AID 588342;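 also: plate controls were vehicle for no effect and reference inhibitor for full effect; nearly all actives have a fitted effect of over 55% in size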
Target sequence (P08659 whole entry, looked up): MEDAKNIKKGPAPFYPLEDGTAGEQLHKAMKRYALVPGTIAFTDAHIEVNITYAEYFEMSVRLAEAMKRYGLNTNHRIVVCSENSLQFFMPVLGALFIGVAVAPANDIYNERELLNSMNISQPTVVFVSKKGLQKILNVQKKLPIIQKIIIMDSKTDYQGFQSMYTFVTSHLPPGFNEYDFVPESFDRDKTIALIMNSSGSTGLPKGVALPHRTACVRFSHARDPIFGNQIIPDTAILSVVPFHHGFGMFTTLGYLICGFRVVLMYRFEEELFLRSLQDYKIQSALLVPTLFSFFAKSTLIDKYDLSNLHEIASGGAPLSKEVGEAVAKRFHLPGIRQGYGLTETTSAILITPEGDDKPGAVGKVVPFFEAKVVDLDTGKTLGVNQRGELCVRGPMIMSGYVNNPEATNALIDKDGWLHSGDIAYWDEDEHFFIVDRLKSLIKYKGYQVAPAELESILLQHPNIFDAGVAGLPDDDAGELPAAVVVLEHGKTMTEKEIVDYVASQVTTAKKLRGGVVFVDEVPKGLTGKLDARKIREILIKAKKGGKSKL
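Biochemical qHTS of compounds, final roughly 60 µM downward over six points, against 10 nM purified firefly luciferase using Km concentrations of substrates (10 uM D-luciferin, 10 uM ATP) in Tris acetate pH 7.5 buffer; luminescence output.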
NPC1 promoter act: NPC1 promoter activation; hit rate 2.4% among 320,000; Potency, µM (highest dose often 9.22 µM), for inactives: top-dose activation, most hits filed as activators; Huh7 NPC1 promoter luciferase reporter, 24 h; AID 485313; also: % of control where 0% means no effect; nearly all actives have a fitted effect of over 60% in size
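Luminescence read-out of NPC1 promoter-driven luciferase in stably transfected Huh7 cells; compounds delivered in DMSO and left 24 h at 37C, 5% CO2, qHTS titration format.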
ELG1 genotoxic: inducers of genotoxicity in HEK293T ELG1-luciferase cells | Potency, µM (highest dose often 46 µM), without a hit: at the highest dose activity change, positive = activation, most hits filed as activators | hit rate 1.3% among 330,000 | HEK293T ELG1-luciferase reporter, luminescence, 16 h; also: % of control where 0% means no effect; nearly all actives have a fitted effect of over 60% in size
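Genotoxic stress is detected as increased luminescence from luciferase-tagged ELG1 in HEK293T cells, measured with ONE-Glo after a 16 hr treatment at 37 °C.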
Rab9 promoter act: activates the Rab9 promoter | Huh7 Rab9 promoter-luciferase reporter, luminescence, 24 h | Potency, µM (top dose mostly 9.22 µM), inactives show top-dose activation, negative = inhibition, most hits filed as activators | hit rate 2.8% among 320,000; also: % of control where 0% means no effect; nearly all actives have a fitted effect of over 60% in size
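Huh7 cells stably carrying a Rab9 promoter-luciferase reporter, 1500 cells per well in OP-MEM I with 10% FBS, treated with compound 24 hours at 37C. Luciferase activity read by luminescence after 10 minutes with Amplite reagent.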
An asterisk follows results filed as active; [ ] = remark or other dose. Calls follow the shape of the dose curve; as a rule, active = well fitted curve in the direction sought with a large enough effect; inconclusive = small, poorly fitted or top-dose-only effect, or another doubt; inactive = no such curve, though single readings can be large; an effect the other way counts as inactive or inconclusive. Potency is read from the fitted curve at half-maximal effect.

Results for Cc1ccc(/C=C(\C#N)C(=O)Nc2ccccn2)o1 ?
p53 reactivator: -1%; SMN2 splice up: 18µM*; FLuc modulator: 8.5µM*; NPC1 promoter act: inconclusive; ELG1 genotoxic: 5.2µM*; Rab9 promoter act: 2.5µM*

Results for CC(=O)Oc1ccc2cc(-c3ccccc3)c(=O)oc2c1 ?
p53 reactivator: inconclusive; FLuc modulator: 2.4µM*; NPC1 promoter act: 4µM*; ELG1 genotoxic: inconclusive; Rab9 promoter act: inconclusive

How did CCc1ccccc1N1C(=O)N(Cc2cccc(Cl)c2)c2ccccc2S1(=O)=O do in these assays?
FLuc modulator: -2%

What do the screens show for `CC1=C(C(=O)Nc2ccccc2)C(C(C)C)n2nc(SCc3ccccc3C)nc2N1` (stereo not given)?
SMN2 splice up: 22%; FLuc modulator: -1%

Results for COc1cc(C)ccc1OCCOc1ccccc1Cl ?
p53 reactivator: 14%; SMN2 splice up: 5%; FLuc modulator: 19µM*; NPC1 promoter act: inconclusive; ELG1 genotoxic: inconclusive; Rab9 promoter act: inconclusive

What do the screens show for `CCOc1ccc(NCC(=O)N/N=C/C=C/c2ccccc2)cc1`?
p53 reactivator: 3%; SMN2 splice up: -4%; FLuc modulator: 13µM*; NPC1 promoter act: 2%; ELG1 genotoxic: 3%; Rab9 promoter act: -3%

What do the screens show for `CC(CC(O)C1OC1(C)C)C1CCC2(C)C3=CCC4C(C)(C)C(=O)CCC4(C)C3CC[C@@]12C` (stereo not given in full)?
SMN2 splice up: -24%

How did O=C(NC[C@@H](O)CO)c1c(I)c(C(=O)NC[C@@H](O)CO)c(I)c(N(CCO)C(=O)CO)c1I do in these assays?
SMN2 splice up: 12%[20.6 µM]

What do the screens show for `COc1ccc(C(=O)NCC2OCCc3ccccc32)c(O)c1` (stereo not given)?
p53 reactivator: 9%; SMN2 splice up: inconclusive; FLuc modulator: 21µM*; NPC1 promoter act: 28%; ELG1 genotoxic: inconclusive; Rab9 promoter act: inconclusive

Results for Clc1ccccc1CSc1cc2c(nn1)-c1ccccc1CC2 ?
p53 reactivator: inconclusive; SMN2 splice up: 20µM*; FLuc modulator: 5.4µM*; NPC1 promoter act: inconclusive; ELG1 genotoxic: inconclusive; Rab9 promoter act: 2.5µM*

Results for CC1CC(C)CN(C(=O)c2cc3c(s2)CCC3)C1 (stereo not given) ?
p53 reactivator: 6%; SMN2 splice up: -14%; FLuc modulator: -18%; NPC1 promoter act: 1%; ELG1 genotoxic: 15%; Rab9 promoter act: 0%

What do the screens show for `O=C(O)c1ccccc1CN1CCC[C@@H](C(=O)O)C1`?
SMN2 splice up: -2%[9.22 µM]

How did Cc1ccc(-c2nc3cc(C)ccc3o2)cc1 do in these assays?
SMN2 splice up: 11µM*; FLuc modulator: 0.17µM*; NPC1 promoter act: inconclusive; ELG1 genotoxic: 0.52µM*; Rab9 promoter act: 0.63µM*

How did COc1cccc(/C=N/n2c(=O)[nH]c3ccccc32)c1OC do in these assays?
p53 reactivator: 12%; SMN2 splice up: inconclusive; FLuc modulator: 9.5µM*; NPC1 promoter act: 19%; ELG1 genotoxic: 15%; Rab9 promoter act: 29%

Results for COc1cc(/C=C2\SC(c3ccc(C)cc3)=NC2=O)ccc1O ?
p53 reactivator: 9%; SMN2 splice up: 20%; FLuc modulator: 2.7µM*; NPC1 promoter act: -2%; ELG1 genotoxic: inconclusive; Rab9 promoter act: -10%

How did O=C(Nc1nc(-c2ccccc2)cs1)c1ccccc1F do in these assays?
FLuc modulator: 17µM*; NPC1 promoter act: inconclusive; ELG1 genotoxic: inconclusive; Rab9 promoter act: 3.5µM*

Results for CSc1ccccc1OCc1cc(C(=O)N2CCSCC2)no1 ?
p53 reactivator: -20%; FLuc modulator: inconclusive; NPC1 promoter act: 2.2µM*; ELG1 genotoxic: -4%; Rab9 promoter act: 1.4µM*

Results for COc1ccc(-c2nc(N/N=C(\C)c3ccc(O)cc3)c3ccccc3n2)cc1 ?
p53 reactivator: 22%; FLuc modulator: 1.7µM*; NPC1 promoter act: -3%; ELG1 genotoxic: -9%; Rab9 promoter act: 4%

What do the screens show for `CC(C)c1nnc(NC(=O)c2cc3ccccc3o2)s1`?
p53 reactivator: inconclusive; FLuc modulator: 6.7µM*; NPC1 promoter act: inconclusive; ELG1 genotoxic: inconclusive; Rab9 promoter act: 2µM*

How did CC(=O)N1CCN(c2ccc(NC(=O)c3cc4ccccc4o3)cc2)CC1 do in these assays?
p53 reactivator: -2%; FLuc modulator: inconclusive; NPC1 promoter act: 0%; ELG1 genotoxic: -1%; Rab9 promoter act: 3%

Results for O=C(COc1ccc2c3c(c(=O)oc2c1)CCCC3)NCc1ccccn1 ?
p53 reactivator: -5%; FLuc modulator: -9%; NPC1 promoter act: -3%; ELG1 genotoxic: 5%; Rab9 promoter act: 0%

Results for CCOC(=O)CC1=NN(c2ccccc2)C(=O)C1 ?
p53 reactivator: -4%; SMN2 splice up: 5%; FLuc modulator: -2%; NPC1 promoter act: -1%; ELG1 genotoxic: -2%; Rab9 promoter act: 1%

What do the screens show for `C=CCc1ccc(OCCn2cccc2C=O)c(OC)c1`?
p53 reactivator: -2%; SMN2 splice up: -9%; FLuc modulator: 17µM*; NPC1 promoter act: inconclusive; ELG1 genotoxic: 15%; Rab9 promoter act: inconclusive

Results for O=C(CSc1nc2ccccc2[nH]1)NCc1ccccc1 ?
FLuc modulator: -5%; NPC1 promoter act: 26%; ELG1 genotoxic: 9%; Rab9 promoter act: 28%

How did c1ccc(-n2ncc3c(NCC4CCCO4)ncnc32)cc1 (stereo not given) do in these assays?
p53 reactivator: 8%; SMN2 splice up: -1%; FLuc modulator: 17µM*; NPC1 promoter act: 2µM*; ELG1 genotoxic: 2%; Rab9 promoter act: 3.5µM*

How did O=C(O)[C@H](Cc1ccc(O)c([N+](=O)[O-])c1)N1C(=O)c2ccccc2C1=O do in these assays?
SMN2 splice up: -5%[9.22 µM]

What do the screens show for `CCN1CCN(C(=O)c2cc(-c3ccc(Cl)s3)nc3ccccc23)CC1`?
FLuc modulator: 19µM*; NPC1 promoter act: -2%; ELG1 genotoxic: -6%; Rab9 promoter act: -1%

How did CCCC(=O)Nc1nn(CC)c2nc3ccc(C)cc3cc12 do in these assays?
p53 reactivator: -4%; FLuc modulator: -5%; NPC1 promoter act: 24%; ELG1 genotoxic: -1%; Rab9 promoter act: 7%

What do the screens show for `COC(=O)C1=C(C(=O)OC)[C@@H]2Nc3ccccc3[C@@]23C[C@@H](C(=O)OC)N(S(=O)(=O)c2ccc(OC)cc2)C3=N1`?
SMN2 splice up: 15%[9.22 µM]

How did CCOC(=O)c1cccc(NS(=O)(=O)c2cc(Br)cc3c2N(C(=O)C2CC2)CC3)c1 do in these assays?
SMN2 splice up: -75%; FLuc modulator: inconclusive
